Calls of active or inactive are those of the source.

Data on six molecules can be found in PubChem BioAssay.

The nature of assay [1]: optical density shifts of acrAB sulA E. coli – strain DRC41, OD650, 48 h, E. coli filamentation inducer project, primary screen (AID 1152).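 Further: E. coli MC1000 strain DRC41 lacking acrAB efflux pump and sulA.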 The following applies: higher = more signal, called active from +8 up or from −8 down.
Assay [2] in a line: probe aLefty1 binding on compound microarray – biochemical, small-molecule microarray, 635/667 nm fluorescence, primary screen (AID 1153).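 Further: score merges spot fluorescence with signal-to-noise ratio from the scanned slide images.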 Particulars: higher = more signal.
A short description of assay [3]: plasmodial surface anion channel blockers, osmotic lysis – cell-based, P. falciparum Indochina, OD700, 1 h, primary screen (AID 1154). Particulars: P. falciparum Indochina infected RBC osmotic lysis, higher = more signal, called active from +8 up or from −8 down.
Assay [4] can be described thus: plasmodial surface anion channel blockers, osmotic lysis – cell-based, P. falciparum Indochina, OD700, 2 h, primary screen (AID 1155).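 Further: lysis reports solute entry through the parasite surface anion channel PSAC.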 The following applies: P. falciparum Indochina infected erythrocytes, higher = more signal, called active from +8 up or from −8 down.
A short description of assay [5]: changes in parasitized red cell lysis, either direction – P. falciparum Indochina, OD700, 3 h, PSAC antagonist project, primary screen (AID 1156). The following applies: P. falciparum-infected erythrocytes, osmotic lysis, higher = more signal, called active from +8 up or from −8 down.
A short description of assay [6]: plasmodial surface anion channel blockers, osmotic lysis – cell-based, P. falciparum Indochina, OD700, 18 h, primary screen (AID 1157). The following applies: P. falciparum Indochina infected erythrocytes, osmotic lysis OD700, 18 h; higher = more signal, called active from +8 up or from −8 down.
Assay [7] in a line: S6 kinase pathway phospho-S6 level changes – cell-based, A549, cytoblot, luminescence, serum-stimulated, primary screen (AID 1158).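 Further: serum-stimulated A549 lung adenocarcinoma cells; signal is phosphorylated S6 detected by cytoblot immunostaining with HRP secondary.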 The following applies: 5 h, higher = more signal.
Assay [8] deals with NADPH oxidase 2 (Homo sapiens) (UniProt P04839). The experiment in a line: compounds shifting NOX2 Amplex Red fluorescence – cell-based, HEK293-NOX2, PMA-stimulated, NOX inhibitor project, primary screen (AID 1159). Further: test concentration not given here. Particulars: 45 min, higher = more signal, called active from +8 up or from −8 down.
Assay [9] has as its target NADPH oxidase 4 (Homo sapiens) (UniProt Q9NPH5). The experiment in a line: compounds shifting NOX4 Amplex Red fluorescence – cell-based, HEK293-NOX4, tetracycline-induced, NOX inhibitor project, primary screen (AID 1160). Particulars: HEK293-NOX4, Amplex Red H2O2 fluorescence, 45 min; higher = more signal, called active from +8 up or from −8 down.
Assay [10] deals with NADPH oxidase 5 (Homo sapiens) (UniProt Q96PH1). Briefly: compounds shifting NOX5 Amplex Red fluorescence – cell-based, HEK293-NOX5, NOX inhibitor project, primary screen (AID 1161). Particulars: HEK293-NOX5, ionomycin, 45 min, higher = more signal.
Assay [11] is described as follows: compound effects on lung adenocarcinoma cell viability – A549, calcein-AM fluorescence, 48 h, basal, profiling panel (AID 1162). Further: test concentration not given here. The following applies: higher = more signal.
Assay [12] can be described thus: compound effects on differentiated 3T3-L1 adipocyte viability – cell-based, 3T3-L1 adipocytes, calcein-AM fluorescence, 48 h, basal, profiling panel (AID 1163). Further: test concentration not given here. Particulars: 3T3-L1 adipocytes viability, higher = more signal.
Assay [13] in a line: compound effects on hepatocellular carcinoma cell viability – HepG2, calcein-AM fluorescence, 48 h, basal, profiling panel (AID 1164). Further: test concentration not given here. Particulars: higher = more signal.
Assay [14] in a line: compound effects on multiple myeloma cell viability – MM1S, calcein-AM fluorescence, 48 h, basal, profiling panel (AID 1165).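 Further: viability of MM1S multiple myeloma cells under basal unstimulated conditions; test concentration not given here.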 The following applies: higher = more signal.
The nature of assay [15]: calcein-AM signal in unstimulated myeloma cells – cell-based, calcein-AM fluorescence, 48 h, PK04 Diversity Set, profiling panel (AID 1166).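 Further: cells grown under basal conditions without added stimulus; test concentration not given here.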 The following applies: RPMI8226 myeloma viability, higher = more signal.
Assay [16] is described as follows: JC-1 mitochondrial signal, unstimulated HepG2 cells – cell-based, JC-1 fluorescence, 24 h, 100 nL compound, profiling panel (AID 1167). Further: test concentration not given here. The following applies: HepG2 mitochondrial potential, higher = more signal.
Assay [17] is described as follows: JC-1 mitochondrial signal, unstimulated adipocytes – cell-based, JC-1 fluorescence, 3T3-L1 adipocytes, 24 h, 100 nL compound, profiling panel (AID 1168). Further: test concentration not given here. Particulars: JC-1 mitochondrial fluorescence, higher = more signal, called active from +8 up or from −8 down.
Assay [18] is described as follows: JC-1 mitochondrial signal, unstimulated myeloma cells – cell-based, JC-1 fluorescence, RPMI8226, 24 h, 100 nL compound, profiling panel (AID 1169). Further: test concentration not given here. Particulars: JC-1 mitochondrial potential fluorescence, higher = more signal.
Assay [19] is described as follows: JC-1 mitochondrial signal, unstimulated MM1S myeloma – cell-based, JC-1 fluorescence, 24 h, 100 nL compound, profiling panel (AID 1170). Further: test concentration not given here. The following applies: MM1S mitochondrial potential, higher = more signal.
Assay [20] can be described thus: resazurin metabolic signal in A549 cells – cell-based, resazurin fluorescence, 24 h, PK04 Diversity Set, profiling panel (AID 1171). Further: test concentration not given here. Particulars: A549 viability, higher = more signal, called active from +8 up or from −8 down.

Chain of NADPH oxidase 2 (Homo sapiens) (P04839 whole entry, looked up): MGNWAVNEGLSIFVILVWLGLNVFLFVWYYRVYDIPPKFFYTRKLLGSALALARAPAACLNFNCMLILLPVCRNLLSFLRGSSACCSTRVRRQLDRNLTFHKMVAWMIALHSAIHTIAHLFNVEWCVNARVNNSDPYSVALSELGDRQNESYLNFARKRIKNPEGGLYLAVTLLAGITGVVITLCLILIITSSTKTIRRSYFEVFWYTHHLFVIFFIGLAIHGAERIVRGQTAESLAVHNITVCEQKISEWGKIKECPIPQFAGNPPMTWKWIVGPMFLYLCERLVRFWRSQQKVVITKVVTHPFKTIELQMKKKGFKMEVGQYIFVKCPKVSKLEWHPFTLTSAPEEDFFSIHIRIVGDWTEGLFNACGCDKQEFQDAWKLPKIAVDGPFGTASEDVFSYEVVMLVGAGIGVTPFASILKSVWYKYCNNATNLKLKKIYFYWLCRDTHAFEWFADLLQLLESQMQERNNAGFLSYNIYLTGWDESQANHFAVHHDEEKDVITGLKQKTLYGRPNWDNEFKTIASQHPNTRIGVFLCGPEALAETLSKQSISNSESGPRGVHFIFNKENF
Chain of NADPH oxidase 4 (Homo sapiens) (Q9NPH5 whole entry, looked up): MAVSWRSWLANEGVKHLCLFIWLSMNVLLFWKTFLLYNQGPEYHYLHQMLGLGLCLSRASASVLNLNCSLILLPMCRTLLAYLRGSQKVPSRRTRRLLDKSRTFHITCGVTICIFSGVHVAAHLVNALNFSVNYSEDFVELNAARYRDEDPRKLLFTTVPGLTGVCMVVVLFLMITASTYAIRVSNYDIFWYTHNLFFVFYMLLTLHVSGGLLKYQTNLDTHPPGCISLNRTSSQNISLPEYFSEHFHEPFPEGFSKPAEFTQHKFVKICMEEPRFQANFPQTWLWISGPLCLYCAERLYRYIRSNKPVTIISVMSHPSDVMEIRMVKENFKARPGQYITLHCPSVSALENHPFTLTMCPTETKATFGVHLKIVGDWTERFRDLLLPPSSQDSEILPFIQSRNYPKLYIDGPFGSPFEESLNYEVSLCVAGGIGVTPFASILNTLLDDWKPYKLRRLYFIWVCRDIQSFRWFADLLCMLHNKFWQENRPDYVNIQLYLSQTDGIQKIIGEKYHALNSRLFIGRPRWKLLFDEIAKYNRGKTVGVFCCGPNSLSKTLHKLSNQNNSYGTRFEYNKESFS
Chain of NADPH oxidase 5 (Homo sapiens) (Q96PH1 whole entry, looked up): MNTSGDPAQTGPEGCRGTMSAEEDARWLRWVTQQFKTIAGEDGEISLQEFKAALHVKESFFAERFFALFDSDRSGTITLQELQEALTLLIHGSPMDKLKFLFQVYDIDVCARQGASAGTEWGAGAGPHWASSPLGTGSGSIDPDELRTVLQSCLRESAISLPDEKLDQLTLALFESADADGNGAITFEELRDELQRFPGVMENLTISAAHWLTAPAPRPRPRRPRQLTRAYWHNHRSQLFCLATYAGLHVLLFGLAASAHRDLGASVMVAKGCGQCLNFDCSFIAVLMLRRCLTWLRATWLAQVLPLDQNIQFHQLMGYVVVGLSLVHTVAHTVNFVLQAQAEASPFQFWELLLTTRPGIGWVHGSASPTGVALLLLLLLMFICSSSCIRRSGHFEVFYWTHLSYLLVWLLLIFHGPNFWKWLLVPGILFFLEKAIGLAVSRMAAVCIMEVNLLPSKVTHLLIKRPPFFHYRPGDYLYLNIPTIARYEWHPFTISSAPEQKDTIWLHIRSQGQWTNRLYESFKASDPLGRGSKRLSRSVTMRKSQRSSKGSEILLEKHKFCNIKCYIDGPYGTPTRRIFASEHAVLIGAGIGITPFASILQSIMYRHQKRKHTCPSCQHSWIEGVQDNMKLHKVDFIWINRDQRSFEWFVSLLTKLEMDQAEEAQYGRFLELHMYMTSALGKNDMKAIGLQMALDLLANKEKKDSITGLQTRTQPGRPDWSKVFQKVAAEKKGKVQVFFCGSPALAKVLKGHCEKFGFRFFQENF

As for `C=CCOC(=O)[C@@H]1[C@H]2C(=O)O[C@H](c3ccccc3)[C@H](c3ccccc3)N2[C@H](c2ccc(OCCOC(=O)[C@H]3C[C@H]4C(=O)N[C@@H](CCCCNC(C)=O)C(=O)N4[C@H]3c3ccc(O)cc3)cc2)[C@@]12C(=O)Nc1ccc(I)cc12`, the z-score in [1] was -0.725 (inactive); in assay [3], 2.99 (inactive); in assay [4] it was 1.92 (inactive); in assay [5] it was 0.855 (inactive); in assay [6], 1.23 (inactive); in assay [7], 1.3. Besides, the z-score in assay [8] was 2.16 (inactive); in assay [9], 1.27 (inactive); in [10], 1.64; in assay [11], -0.778; in assay [12] it was -0.796; in [13], -0.931. Moreover, the z-score in assay [14] is -0.989; in assay [15], 0.572; in [16], -0.422; in assay [17], 0.725 (inactive); in assay [18] it was -0.324; in assay [19], -0.99. The z-score in assay [20] was 0.213 (inactive). In assay [2], the composite z-score turned out to be 0.325.
Turning to `COCCOC(=O)N1C(=O)[C@@]2(c3cc(C#CC4=CCCCC4)ccc31)[C@H](c1ccc(O)cc1)N1[C@H](c3ccccc3)[C@H](c3ccccc3)OC(=O)[C@H]1[C@@H]2C(=O)N1CCCCCCC1`, the z-score in [1] was 1.65 (inactive); in assay [3], -0.138 (inactive); in assay [4], -0.321 (inactive); in [5], -0.52 (inactive); in assay [6] it was 0.389 (inactive); in assay [7], -0.137. The z-score is 1.06 (inactive) in assay [8]; 0.325 (inactive) in assay [9]; 1.53 in [10]; 1.43 in assay [11]; 1.06 in [12]; 0.0785 in assay [13]. The z-score in [14] was -0.278; in assay [15], -0.641; in [16] it was -0.926; in [17], 1.37 (inactive); in [18], -0.247; in assay [19], 0.12. Further, the z-score in assay [20] was 0.676 (inactive). Also, the composite z-score in [2] was determined as 1.49.
With `COCCOC(=O)N1C(=O)[C@@]2(c3cc(C#CCNC(N)=O)ccc31)[C@H](c1ccc(OCCO)cc1)N1[C@H](c3ccccc3)[C@H](c3ccccc3)OC(=O)[C@H]1[C@@H]2C(=O)N1CCCCCCC1`, the z-score in assay [1] is 1.92 (inactive); in assay [3] it was 1.96 (inactive); in assay [4], 0.568 (inactive); in [5], 0.465 (inactive); in [6] it was -0.737 (inactive); in assay [7], 1.01. Also, the z-score was 2.38 (inactive) in [8]; 1.22 (inactive) in [9]; 0.765 in assay [10]; 0.118 in assay [11]; 1.97 in [12]; -0.164 in [13]. The z-score in assay [14] is -0.115; in [15], 0.269; in assay [16], -0.411; in assay [17], -3.07 (inactive); in assay [18], -0.659; in assay [19], -1.11. Besides, the z-score in assay [20] was 0.643 (inactive). In [2], this molecule yielded a composite z-score of 1.16.
For `CN(C)c1ccc(C(O)C2C=CC3C(=O)NC(=O)C3N2Nc2ccc(Cl)cc2Cl)cc1` (stereo not given), the z-score in assay [1] is -0.85 (inactive); in [3] it was 3.51 (inactive); in assay [4], 0.567 (inactive); in assay [5], 1.45 (inactive); in assay [6], 1.27 (inactive); in assay [7] it was -0.645. Moreover, the z-score in assay [8] is -1.15 (inactive); in assay [9] it was -4.56 (inactive); in assay [10] it was -2.72; in assay [11] it was -0.602; in assay [12], 0.117; in assay [13], -0.675. In addition, the z-score in [14] is 0.463; in assay [15], -0.792; in [16] it was -1.26; in [17] it was -1.06 (inactive); in assay [18] it was -0.752; in assay [19], 0.261. Further, the z-score in assay [20] is -0.555 (inactive). Further, in assay [2], the composite z-score was 0.68.
For the molecule `[N-]=[N+]=Nc1ccccc1C[C@@]1(C(=O)N2CCOCC2)N=C(c2ccc(OCCCO)cc2)O[C@@H]1c1ccccc1N=[N+]=[N-]`, the z-score in [1] is 1.94 (inactive); in [3] it was 29.9 (active); in assay [4], 27.6 (active); in assay [5] it was 3.13 (inactive); in [6] it was 4.27 (inactive); in assay [7], 2.07. Moreover, the z-score is 0.781 (inactive) in [8]; 0.516 (inactive) in assay [9]; -0.745 in assay [10]; -0.71 in assay [11]; 0.271 in assay [12]; -1.19 in [13]. Besides, the z-score in assay [14] is -3.45; in assay [15] it was -4.53; in assay [16], 0.925; in assay [17], 1.98 (inactive); in assay [18], -1.23; in assay [19] it was -1.54. In assay [20], the z-score was -1.32 (inactive). For the same molecule, the composite z-score in [2] is 0.241.
As to `CO[C@H]1COC(=O)[C@@H](Cc2ccccc2)NC(=O)[C@@H](C)COC(=O)CC=C[C@@H]1C`, the z-score in assay [1] was 0.428 (inactive); in [3] it was -0.224 (inactive); in [4], -0.204 (inactive); in assay [5], -0.234 (inactive); in [6], -0.481 (inactive); in assay [7], -0.003. Moreover, the z-score was -0.246 (inactive) in [8]; 0.937 (inactive) in [9]; 0.264 in assay [10]; 0.899 in assay [11]; 0.172 in [12]; 0.662 in [13]. In addition, the z-score in assay [14] is 0.221; in assay [15] it was 0.373; in assay [16] it was 0.606; in [17], 0.0117 (inactive); in [18], 0.175; in [19], 0.662. Besides, the z-score in [20] is 1.2 (inactive). Besides, the composite z-score in assay [2] is -0.0573.
